G9a inh = G9a (human) methyltransferase inhibition. Q96KQ7. G9a H3K9 monomethylation, AlphaScreen, 2 h. Potency, µM (series often up to 102 µM), actives largely listed as inhibitors. 8.8% of 350,000 active; also: nearly all actives have a fitted effect of over 75% in size
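Quantitative HTS format: methyltransferase activity on a biotin-tagged H3K9 peptide is measured by AlphaScreen, using a rabbit anti-monomethyl-H3K9 antibody with streptavidin donor and anti-IgG acceptor beads. Final levels are 20 nM enzyme, 500 nM peptide, 20 uM SAM; 2 h RT.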
HP1b chromo inh = blocks HP1-beta chromodomain binding to methylated histone tails. AlphaScreen HP1-beta / biotin-H3K9me3 peptide binding. Potency, µM (top dose mostly 114 µM), actives largely listed as inhibitors. AID 540317. 0.56% of 390,000 active. P83916; also: nearly all actives have a fitted effect of over 70% in size
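AlphaScreen: HP1-beta (50 nM) preformed 30 min with biotin-H3(1-18)K9me3 peptide (50 nM) in PBS pH 7.4, 0.01% Tween-20. Compound added for 30 min at RT, then streptavidin donor/nickel chelate acceptor beads (10 ug/mL) for 30 min.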
CtBP-E1A blk = blocks the CtBP interaction with E1A; 0.49% of 340,000 active; activity change, % (concentration not given with the values); AlphaScreen GST-E1A/His-CtBP binding, 1536-well; stronger effect = lower value; in the data active = activity change below about -65%; inconclusive = mostly about -30% to -63%
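GST-E1A and His-tagged CtBP (125 nM each as 5X stock) were preincubated with pin-transferred compound for 2 h at 37 °C in the dark, then glutathione donor and nickel acceptor beads were added for 1 h before AlphaScreen reading.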
Six1-Eya2 blk = Six1/Eya2 interaction inhibition | activity change, % (concentration not given with the values) | 0.56% of 360,000 active | Q15475+O00167 | AlphaScreen GST-Six1/His-Eya2 binding, biochemical; stronger effect = lower value; in the data active = activity change below about -65%; inconclusive = mostly about -30% to -63%
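GST-Six1 + His-Eya2 (5X stock: 250/500 nM); Tris pH 8.0, 300 mM NaCl, 0.05% BSA, 0.02% Tween 20; GSH donor/Ni acceptor beads; 1 h 37 °C dark; AlphaScreen readout.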
JMJD2A Tudor = inhibitors of human JMJD2A Tudor domain | Potency, µM (series often up to 114 µM), hits mostly inhibitors | O75164 | AlphaScreen JMJD2A-Tudor / H3K4me3 peptide binding | 4.4% of 390,000 active; also: nearly all actives have a fitted effect of over 50% in size
BAZ2B block = BAZ2B (human) inhibition. AID 504333. Q9UIF8. Potency, µM (highest dose often 114 µM), actives largely listed as inhibitors. 4.4% of 360,000 active. AlphaScreen BAZ2B-H3K14Ac peptide displacement; also: nearly all actives have a fitted effect of over 60% in size
Target sequence (Q9UIF8 whole entry, looked up): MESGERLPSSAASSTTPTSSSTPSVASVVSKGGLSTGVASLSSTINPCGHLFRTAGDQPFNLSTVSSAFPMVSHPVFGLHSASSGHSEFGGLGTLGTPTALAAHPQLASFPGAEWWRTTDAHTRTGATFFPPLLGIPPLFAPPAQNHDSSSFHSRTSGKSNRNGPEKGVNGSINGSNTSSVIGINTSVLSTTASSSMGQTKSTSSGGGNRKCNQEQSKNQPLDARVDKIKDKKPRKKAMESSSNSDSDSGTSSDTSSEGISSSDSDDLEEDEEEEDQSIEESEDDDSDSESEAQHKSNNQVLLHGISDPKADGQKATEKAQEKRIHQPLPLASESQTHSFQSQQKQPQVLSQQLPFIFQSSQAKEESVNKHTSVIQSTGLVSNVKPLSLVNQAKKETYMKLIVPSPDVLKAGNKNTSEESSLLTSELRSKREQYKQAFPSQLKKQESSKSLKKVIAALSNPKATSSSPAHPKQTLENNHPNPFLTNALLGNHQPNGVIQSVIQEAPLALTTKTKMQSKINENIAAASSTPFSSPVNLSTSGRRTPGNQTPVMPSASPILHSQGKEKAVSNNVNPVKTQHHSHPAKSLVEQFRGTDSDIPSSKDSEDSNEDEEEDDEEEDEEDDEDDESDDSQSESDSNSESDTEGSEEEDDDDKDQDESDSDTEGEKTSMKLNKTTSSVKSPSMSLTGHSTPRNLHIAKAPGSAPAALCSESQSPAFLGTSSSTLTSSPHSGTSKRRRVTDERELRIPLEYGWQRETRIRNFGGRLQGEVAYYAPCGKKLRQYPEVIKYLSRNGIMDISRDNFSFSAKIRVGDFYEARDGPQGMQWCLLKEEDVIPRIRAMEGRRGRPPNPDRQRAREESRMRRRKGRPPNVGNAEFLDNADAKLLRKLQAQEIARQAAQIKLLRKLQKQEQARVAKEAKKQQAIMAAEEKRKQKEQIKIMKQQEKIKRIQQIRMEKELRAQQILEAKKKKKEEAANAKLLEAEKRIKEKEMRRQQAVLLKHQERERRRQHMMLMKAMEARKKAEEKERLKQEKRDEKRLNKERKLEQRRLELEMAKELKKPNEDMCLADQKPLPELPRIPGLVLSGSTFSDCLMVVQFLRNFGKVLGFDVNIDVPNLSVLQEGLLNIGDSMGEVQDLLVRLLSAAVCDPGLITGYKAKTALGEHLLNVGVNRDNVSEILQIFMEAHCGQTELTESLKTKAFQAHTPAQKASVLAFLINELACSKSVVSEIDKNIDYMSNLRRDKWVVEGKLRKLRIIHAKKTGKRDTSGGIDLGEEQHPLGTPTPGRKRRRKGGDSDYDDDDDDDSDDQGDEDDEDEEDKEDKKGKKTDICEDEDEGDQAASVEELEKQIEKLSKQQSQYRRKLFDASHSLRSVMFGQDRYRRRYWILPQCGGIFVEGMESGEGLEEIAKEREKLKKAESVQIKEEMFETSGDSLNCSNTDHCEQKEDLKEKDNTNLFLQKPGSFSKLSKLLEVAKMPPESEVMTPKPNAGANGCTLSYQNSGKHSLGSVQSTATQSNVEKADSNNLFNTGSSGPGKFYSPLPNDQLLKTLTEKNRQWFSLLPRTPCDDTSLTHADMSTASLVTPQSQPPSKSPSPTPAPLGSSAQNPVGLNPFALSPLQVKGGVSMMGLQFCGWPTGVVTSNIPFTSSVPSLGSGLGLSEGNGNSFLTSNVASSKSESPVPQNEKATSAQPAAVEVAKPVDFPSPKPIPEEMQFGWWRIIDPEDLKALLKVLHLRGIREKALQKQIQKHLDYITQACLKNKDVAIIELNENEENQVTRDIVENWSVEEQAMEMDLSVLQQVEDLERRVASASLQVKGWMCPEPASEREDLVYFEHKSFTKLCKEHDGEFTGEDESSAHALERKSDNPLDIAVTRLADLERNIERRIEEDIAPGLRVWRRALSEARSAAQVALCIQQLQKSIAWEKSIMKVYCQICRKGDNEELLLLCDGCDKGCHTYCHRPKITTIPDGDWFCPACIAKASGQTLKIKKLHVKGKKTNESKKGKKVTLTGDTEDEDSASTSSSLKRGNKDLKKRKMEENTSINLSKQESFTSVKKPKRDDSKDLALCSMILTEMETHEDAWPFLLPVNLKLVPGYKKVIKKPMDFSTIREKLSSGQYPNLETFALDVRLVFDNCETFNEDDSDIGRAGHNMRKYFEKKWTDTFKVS
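AlphaScreen displacement of biotin-H3(5-23)K14Ac peptide (50 nM final) from BAZ2B (50 nM final) in PBS pH 7.4, 0.01% Tween-20; complex preformed 30 min RT, then compounds (top 110 uM) 30 min RT, beads 20 min dark.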
Hits are given with their value; i = inactive; ? = inconclusive; nt = no result shown; [ ] = another dose, or the depositor's remark. Only some compounds are listed: those with a hit (about 10% of all), similar ones and a draw of the others. Unless noted, calls follow the shape of the dose curve; as a rule, active = well fitted inhibition curve with a large enough effect; inconclusive = small, poorly fitted or top-dose-only effect; inactive = no such curve, though single readings can be large or run the other way.

SMILES	G9a inh	HP1b chromo inh	CtBP-E1A blk	Six1-Eya2 blk	JMJD2A Tudor	BAZ2B block
COCCCN1C(=O)C(=O)/C(=C(/O)c2ccc(S(=O)(=O)N3CCCCC3)cc2)C1c1cccc(OC)c1 (stereo not given)	45µM	i	nt	i	i	i
CC(=O)C1=C(c2ccccc2)NC(=O)NC1c1ccc2c(c1)OCO2 (stereo not given)	nt	i	i	i	i	i
COc1ccc2c(c1)c(=O)c(C(=O)c1ccccc1)cn2Cc1ccc(C)cc1	i	i	i	i	i	i
O=C(Nc1ccc2ccccc2c1)c1cccc2ccccc12	nt	i	i	i	i	nt
C(=C\c1ccccc1)/CSc1nnc(-c2ccccn2)n1Cc1ccco1	15.8µM	i	i	?	?	i
O=Cc1ccc(-c2nc3ccccc3s2)o1	i	i	i	i	i	i
Cc1cccc(N(C(=O)c2snc(C(N)=O)c2N)C(C(=O)NCc2ccccc2)c2ccncc2)c1 (stereo not given)	50µM	?	i	i	i	i
C#CCOCCOCCOCCNc1nc(N2CCN(C(=O)C(CCC(=O)O)n3cc(C(N)CC(C)C)nn3)CC2)nc(N2CCN(C(=O)C(Cc3cc4ccccc4[nH]3)n3cc(C(N)Cc4ccc(O)cc4)nn3)CC2)n1 (stereo not given)	i[12.7 µM]	i	i	i	56µM	45µM
O=c1oc2ccccc2c(O)c1Sc1c(O)c2ccccc2oc1=O	nt	i	-83.4	-73.6	?	nt
COC(=O)c1cc(Br)c(=O)n(CCN2CCCC2)c1	50µM	i	i	i	i	i
O=C(c1cccc(F)c1)N1CCC2(CCCN(Cc3ccccc3)C2)CC1	i[12.7 µM]	nt	nt	nt	nt	nt
CCN(CC)c1ccc(/C=N/NC(=O)c2c(Cl)cnn2C)c(O)c1	i	i	-91	-90	i	79µM
COc1ccc(NC(=S)N/C(=N/S(=O)(=O)c2ccc(C)cc2)c2ccccc2)cc1	?	i	i	i	i	i
Cc1ccc(-c2nnc3sc(C4COc5ccccc5O4)nn23)cc1 (stereo not given)	i	i	i	i	i	i
CCOc1ccc(N(CC)S(=O)(=O)c2cc(Br)cc3c2N(C(C)=O)C(C)C3)cc1 (stereo not given)	1.4µM	i	nt	nt	i	i
Nc1ccccc1NC(=O)c1ccccc1	i[2.33 µM]	i	i	i	i	i
COc1ccccc1CCNC(=O)C(=O)NCC(c1cccnc1)N1CCN(c2ccccc2)CC1 (stereo not given)	i	i	nt	nt	i	i
COCCNC(=O)CCCn1c(SCc2ccccc2Cl)nc2c(sc3ccccc32)c1=O	i	i	nt	nt	i	i
COC(=O)c1ccc(CSc2nc3scc(-c4cccs4)c3c(=O)[nH]2)o1	?	i	i	i	44.7µM	nt
c1ccc2sc(-n3cc(C4CCCCC4)nn3)nc2c1	nt	nt	i	i	nt	nt
O=C(NNc1ccc([N+](=O)[O-])cc1[N+](=O)[O-])c1ccco1	39.8µM	?	?	i	?	39.8µM
CCc1nc2ccc(C(=O)NCC3CCCCC3)cn2c1N(C)Cc1ccc(OC)cc1	nt	nt	i	i	nt	nt
O=C(N/N=C/c1cc(Br)ccc1O)c1ccccc1Cl	i	i	-79.1	-88.0	?	?
C/C(CCN1CCc2nc(-c3ccccc3)c(-c3ccccc3)cc2C1)=N\O[C@H](C)c1cn([C@H](CO)Cc2ccccc2)nn1	50µM	nt	nt	nt	nt	i
O=C(Nc1ccc2nc(SCCOc3ccccc3)sc2c1)c1cccs1	i	i	nt	nt	i	i
SMILES	G9a inh	HP1b chromo inh	CtBP-E1A blk	Six1-Eya2 blk	JMJD2A Tudor	BAZ2B block
Cc1noc(C)c1-c1nccc(NCc2cccs2)n1	i[0.501 µM]	nt	nt	nt	nt	nt
C/C(=N\NC(=S)NCc1ccccc1)c1ccc2ccccc2c1	i	i	i	?	i	?
CN1CCN(c2oc(-c3ccc(OCc4ccc(Cl)cc4)cc3)nc2C#N)CC1	nt	i	nt	nt	i	nt
CCCN1CNc2c(c(=O)[nH]c(=S)n2CCc2cccc(OC)c2)C1	nt	i	nt	nt	i	nt
C=CCn1c(SCC(=O)c2ccc(O)c(O)c2)nnc1-c1cccc(OC)c1	i[0.501 µM]	i	i	i	?	50.1µM
Cc1c(C(=O)NNS(=O)(=O)c2ccccc2)sc(=S)n1C	i	i	i	i	8.9µM	?
O=C(c1ccco1)N1CCN(C(=O)C2CC(c3ccccc3F)=NO2)CC1 (stereo not given)	?	i	i	i	i	i
Cc1ccc(Nc2nc(N)nc(CN3CCCCCC3)n2)cc1	?	i	i	i	50µM	11µM
Cc1cccn2c(Nc3ccccc3)c(-c3ccc(N4CCOCC4)cc3)nc12	i	i	nt	nt	i	i

Assay outcomes as filed in PubChem.
